# Data from publication PMC7862700, “An all-to-all approach to the identification of sequence-specific readers for epigenetic DNA modifications on cytosine”.
# Legend:
# Test in all cases: DAPPL (digital affinity profiling via proximity ligation, sequencing); 10 mM Tris-HCl pH 7.5, 50 mM NaCl, 1 mM DTT, 4% glycerol, room temperature, 30 min; GST-TFs on glutathione beads, 16-mer random dsDNA library, 0.1% formaldehyde crosslink after washing; high values mean tight binding
# Settings in all cases: protein: recombinant; tags: N-terminal GST; dsDNA, one strand shown
# ELK1 = target: T1, ELK1 (Homo sapiens, UniProt P19419 1-428)
# T1 sequence: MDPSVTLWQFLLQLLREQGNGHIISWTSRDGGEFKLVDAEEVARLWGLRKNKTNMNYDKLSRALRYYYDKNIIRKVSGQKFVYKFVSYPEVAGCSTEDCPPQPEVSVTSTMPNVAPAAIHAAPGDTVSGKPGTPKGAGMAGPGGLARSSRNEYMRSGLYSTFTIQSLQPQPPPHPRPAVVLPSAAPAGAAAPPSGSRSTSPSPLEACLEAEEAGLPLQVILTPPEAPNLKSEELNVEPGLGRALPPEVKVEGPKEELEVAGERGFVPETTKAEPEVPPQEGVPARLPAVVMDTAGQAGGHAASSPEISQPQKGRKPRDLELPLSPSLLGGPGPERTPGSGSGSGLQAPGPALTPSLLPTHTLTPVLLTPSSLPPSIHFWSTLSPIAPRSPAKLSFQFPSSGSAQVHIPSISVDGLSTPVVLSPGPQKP
# How it was run: (§1)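 Sequencing on an Illumina NextSeq500 followed washing, crosslinking with 0.1% formaldehyde, proximity ligation (BsaI/T4 ligase, 1 h, 37 °C) and PCR amplification of pools that had been incubated for 30 min at room temperature with 200 nmole of a random double-stranded 16-mer DNA library in Tris/NaCl/DTT/glycerol buffer. Each pool held DNA-barcoded human transcription factors, expressed in yeast as GST fusions and captured on glutathione beads, plus a tag-only sample. Binding signal is a hexamer's read frequency for a factor divided by its frequency in the tag-only sample.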
# GABPA = target: T2, GABPA (Homo sapiens, UniProt Q06546 1-454)
# T2 sequence: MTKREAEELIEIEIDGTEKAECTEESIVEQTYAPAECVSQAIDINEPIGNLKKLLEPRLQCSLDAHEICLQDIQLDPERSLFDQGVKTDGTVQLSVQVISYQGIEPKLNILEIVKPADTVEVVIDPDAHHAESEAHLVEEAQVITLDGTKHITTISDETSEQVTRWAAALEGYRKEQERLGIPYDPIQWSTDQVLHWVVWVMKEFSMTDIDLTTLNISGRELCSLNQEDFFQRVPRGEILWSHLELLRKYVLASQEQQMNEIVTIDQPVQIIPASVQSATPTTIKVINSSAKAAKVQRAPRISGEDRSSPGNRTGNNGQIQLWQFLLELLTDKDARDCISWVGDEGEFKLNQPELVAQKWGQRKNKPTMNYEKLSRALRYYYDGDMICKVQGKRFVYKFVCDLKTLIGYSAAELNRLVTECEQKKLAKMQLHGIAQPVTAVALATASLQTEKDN
# How it was run: as §1
# ERG = target: T3, ERG (Homo sapiens, UniProt P11308 1-479)
# T3 sequence: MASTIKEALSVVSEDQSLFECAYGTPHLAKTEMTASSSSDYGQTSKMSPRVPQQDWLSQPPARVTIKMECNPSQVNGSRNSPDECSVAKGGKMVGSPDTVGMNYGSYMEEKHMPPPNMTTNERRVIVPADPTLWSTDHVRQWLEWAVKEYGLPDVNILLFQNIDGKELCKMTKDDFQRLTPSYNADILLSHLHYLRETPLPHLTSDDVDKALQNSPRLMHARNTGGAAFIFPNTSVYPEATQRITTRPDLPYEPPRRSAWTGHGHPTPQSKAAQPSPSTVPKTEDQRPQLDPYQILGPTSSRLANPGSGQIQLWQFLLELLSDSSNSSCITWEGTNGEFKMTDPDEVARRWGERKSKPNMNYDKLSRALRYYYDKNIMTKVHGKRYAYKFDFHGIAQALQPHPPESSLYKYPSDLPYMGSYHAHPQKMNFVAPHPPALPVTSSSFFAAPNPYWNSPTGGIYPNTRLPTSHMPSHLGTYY
# How it was run: as §1
# ELF1 = ELF1 (Homo sapiens, UniProt P32519 1-619)
# Chain of ELF1 (P32519 whole entry): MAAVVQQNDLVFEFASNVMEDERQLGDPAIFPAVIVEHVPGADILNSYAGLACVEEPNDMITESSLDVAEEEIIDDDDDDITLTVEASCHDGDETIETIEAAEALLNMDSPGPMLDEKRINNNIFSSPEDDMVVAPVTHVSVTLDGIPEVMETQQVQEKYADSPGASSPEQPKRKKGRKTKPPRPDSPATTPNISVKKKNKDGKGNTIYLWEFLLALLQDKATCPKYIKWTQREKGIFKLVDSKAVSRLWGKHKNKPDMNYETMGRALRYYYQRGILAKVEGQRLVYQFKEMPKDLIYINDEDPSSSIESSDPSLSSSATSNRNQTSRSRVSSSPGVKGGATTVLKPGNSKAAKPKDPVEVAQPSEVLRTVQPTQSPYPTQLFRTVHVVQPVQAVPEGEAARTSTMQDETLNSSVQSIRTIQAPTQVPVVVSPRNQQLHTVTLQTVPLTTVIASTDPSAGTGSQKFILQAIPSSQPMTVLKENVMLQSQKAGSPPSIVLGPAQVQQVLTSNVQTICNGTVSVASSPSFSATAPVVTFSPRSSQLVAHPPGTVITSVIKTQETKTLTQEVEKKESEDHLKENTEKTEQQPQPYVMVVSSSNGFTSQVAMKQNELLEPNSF
# How it was run: as §1
# EHF = target: T4, EHF (Homo sapiens, UniProt Q9NZC4 1-300)
# T4 sequence: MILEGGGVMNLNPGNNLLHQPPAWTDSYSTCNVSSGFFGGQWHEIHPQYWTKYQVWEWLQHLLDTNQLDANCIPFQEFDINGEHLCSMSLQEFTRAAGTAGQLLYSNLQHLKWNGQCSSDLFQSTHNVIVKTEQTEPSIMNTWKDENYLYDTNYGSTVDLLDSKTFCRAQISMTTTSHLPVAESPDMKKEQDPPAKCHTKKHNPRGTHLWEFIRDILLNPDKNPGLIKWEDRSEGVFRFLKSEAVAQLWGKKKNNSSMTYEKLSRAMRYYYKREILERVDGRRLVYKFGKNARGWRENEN
# How it was run: as §1
# SPIB = SPIB (Homo sapiens, UniProt Q01892 1-262)
# Chain of SPIB (Q01892 whole entry): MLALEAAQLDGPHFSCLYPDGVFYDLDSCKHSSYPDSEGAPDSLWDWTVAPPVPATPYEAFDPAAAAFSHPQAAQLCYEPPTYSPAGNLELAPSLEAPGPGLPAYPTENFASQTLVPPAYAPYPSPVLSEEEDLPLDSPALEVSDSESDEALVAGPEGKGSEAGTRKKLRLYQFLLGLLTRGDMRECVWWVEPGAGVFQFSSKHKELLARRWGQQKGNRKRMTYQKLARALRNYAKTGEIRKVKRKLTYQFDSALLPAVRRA
# How it was run: as §1
# FEV = target: T5, FEV (Homo sapiens, UniProt Q99581 1-238)
# T5 sequence: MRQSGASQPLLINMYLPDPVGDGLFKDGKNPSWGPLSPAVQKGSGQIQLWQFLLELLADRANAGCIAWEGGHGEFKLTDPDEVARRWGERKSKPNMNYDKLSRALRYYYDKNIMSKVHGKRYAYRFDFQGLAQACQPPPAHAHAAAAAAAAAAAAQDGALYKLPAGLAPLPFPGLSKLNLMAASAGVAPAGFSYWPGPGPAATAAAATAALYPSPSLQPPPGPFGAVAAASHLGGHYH
# How it was run: as §1
# ETV5 = ETV5 (Homo sapiens, UniProt P41161 1-510)
# Chain of ETV5 (P41161 whole entry): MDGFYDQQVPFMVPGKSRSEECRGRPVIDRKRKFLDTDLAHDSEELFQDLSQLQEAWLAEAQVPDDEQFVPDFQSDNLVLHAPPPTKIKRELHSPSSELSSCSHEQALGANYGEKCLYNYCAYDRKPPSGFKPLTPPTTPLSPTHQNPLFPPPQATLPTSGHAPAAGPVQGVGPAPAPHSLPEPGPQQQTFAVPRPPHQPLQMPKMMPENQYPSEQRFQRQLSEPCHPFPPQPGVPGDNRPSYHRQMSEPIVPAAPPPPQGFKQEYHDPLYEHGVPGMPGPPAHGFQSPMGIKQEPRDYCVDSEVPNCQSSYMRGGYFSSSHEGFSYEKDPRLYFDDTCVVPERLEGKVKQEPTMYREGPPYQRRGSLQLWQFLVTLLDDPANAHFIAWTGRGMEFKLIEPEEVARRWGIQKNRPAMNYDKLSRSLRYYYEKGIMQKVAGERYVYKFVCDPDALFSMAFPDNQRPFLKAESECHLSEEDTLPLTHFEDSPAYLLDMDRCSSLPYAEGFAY
# How it was run: as §1
# ELK4 = target: T6, ELK4 (Homo sapiens, UniProt P28324-2 1-405)
# T6 sequence: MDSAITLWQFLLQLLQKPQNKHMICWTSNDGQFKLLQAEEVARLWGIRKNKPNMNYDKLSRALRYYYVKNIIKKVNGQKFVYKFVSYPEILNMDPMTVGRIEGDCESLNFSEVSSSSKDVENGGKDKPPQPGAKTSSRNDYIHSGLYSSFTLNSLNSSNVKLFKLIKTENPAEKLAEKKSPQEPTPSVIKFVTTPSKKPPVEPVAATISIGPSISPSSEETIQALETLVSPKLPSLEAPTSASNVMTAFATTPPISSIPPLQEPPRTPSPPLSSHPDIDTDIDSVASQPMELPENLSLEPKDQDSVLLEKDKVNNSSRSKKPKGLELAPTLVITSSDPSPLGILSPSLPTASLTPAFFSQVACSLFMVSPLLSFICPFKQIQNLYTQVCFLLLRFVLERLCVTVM
# How it was run: as §1
# ELF3 = target: T7, ELF3 (Homo sapiens, UniProt P78545 1-371)
# T7 sequence: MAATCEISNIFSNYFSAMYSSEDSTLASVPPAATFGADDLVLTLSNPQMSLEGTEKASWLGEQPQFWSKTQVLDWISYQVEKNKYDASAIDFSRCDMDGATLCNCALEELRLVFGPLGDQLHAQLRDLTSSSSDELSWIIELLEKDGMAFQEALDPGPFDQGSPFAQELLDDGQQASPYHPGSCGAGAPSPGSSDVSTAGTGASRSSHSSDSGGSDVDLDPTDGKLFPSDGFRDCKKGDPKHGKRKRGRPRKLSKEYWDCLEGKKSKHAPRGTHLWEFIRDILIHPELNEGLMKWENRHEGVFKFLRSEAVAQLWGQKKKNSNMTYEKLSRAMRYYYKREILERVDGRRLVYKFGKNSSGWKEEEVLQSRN
# How it was run: as §1
# ETV1 = ETV1 (Homo sapiens, UniProt P50549 1-477)
# Chain of ETV1 (P50549 whole entry): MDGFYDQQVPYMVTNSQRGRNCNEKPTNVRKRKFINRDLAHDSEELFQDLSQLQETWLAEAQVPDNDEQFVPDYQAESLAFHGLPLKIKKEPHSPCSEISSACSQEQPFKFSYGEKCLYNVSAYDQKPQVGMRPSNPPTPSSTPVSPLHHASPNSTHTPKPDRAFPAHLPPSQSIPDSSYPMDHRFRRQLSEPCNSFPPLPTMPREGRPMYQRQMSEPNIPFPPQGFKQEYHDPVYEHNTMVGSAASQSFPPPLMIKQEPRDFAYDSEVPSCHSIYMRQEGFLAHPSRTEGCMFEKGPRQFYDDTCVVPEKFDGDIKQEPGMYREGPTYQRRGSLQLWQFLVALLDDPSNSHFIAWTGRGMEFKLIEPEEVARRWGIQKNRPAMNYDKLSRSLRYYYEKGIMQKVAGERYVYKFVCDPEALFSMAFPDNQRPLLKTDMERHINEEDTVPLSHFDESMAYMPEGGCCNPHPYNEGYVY
# How it was run: as §1
# ERF = target: T8, ERF (Homo sapiens, UniProt P50548 1-548)
# T8 sequence: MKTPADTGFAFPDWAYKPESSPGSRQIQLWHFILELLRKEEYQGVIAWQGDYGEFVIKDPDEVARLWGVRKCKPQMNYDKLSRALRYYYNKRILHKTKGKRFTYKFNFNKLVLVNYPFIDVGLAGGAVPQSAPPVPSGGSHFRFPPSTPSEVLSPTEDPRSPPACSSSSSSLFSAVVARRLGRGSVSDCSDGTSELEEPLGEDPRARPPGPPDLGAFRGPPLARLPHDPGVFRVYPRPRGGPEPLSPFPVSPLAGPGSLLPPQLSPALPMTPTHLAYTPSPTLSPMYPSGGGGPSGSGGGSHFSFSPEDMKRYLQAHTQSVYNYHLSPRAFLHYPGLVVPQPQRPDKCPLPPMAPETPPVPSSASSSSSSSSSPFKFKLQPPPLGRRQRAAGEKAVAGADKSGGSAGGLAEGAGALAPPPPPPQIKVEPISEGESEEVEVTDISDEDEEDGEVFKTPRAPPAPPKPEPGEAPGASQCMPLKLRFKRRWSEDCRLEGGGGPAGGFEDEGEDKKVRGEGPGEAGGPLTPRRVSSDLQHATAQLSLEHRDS
# How it was run: as §1
# ETV3L = target: T9, ETV3L (Homo sapiens, UniProt Q6ZN32 1-361)
# T9 sequence: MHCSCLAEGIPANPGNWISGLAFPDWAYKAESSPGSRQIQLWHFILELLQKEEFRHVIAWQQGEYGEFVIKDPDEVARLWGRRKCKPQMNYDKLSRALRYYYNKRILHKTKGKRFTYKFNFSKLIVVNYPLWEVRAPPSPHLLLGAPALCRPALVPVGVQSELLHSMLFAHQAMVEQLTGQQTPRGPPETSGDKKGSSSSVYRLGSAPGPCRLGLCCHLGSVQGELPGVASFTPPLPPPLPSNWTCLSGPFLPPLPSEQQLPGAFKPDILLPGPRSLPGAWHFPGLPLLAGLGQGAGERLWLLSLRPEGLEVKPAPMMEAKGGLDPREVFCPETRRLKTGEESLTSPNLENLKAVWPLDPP
# How it was run: as §1
# ETS2 = target: T10, ETS2 (Homo sapiens, UniProt P15036 1-469)
# T10 sequence: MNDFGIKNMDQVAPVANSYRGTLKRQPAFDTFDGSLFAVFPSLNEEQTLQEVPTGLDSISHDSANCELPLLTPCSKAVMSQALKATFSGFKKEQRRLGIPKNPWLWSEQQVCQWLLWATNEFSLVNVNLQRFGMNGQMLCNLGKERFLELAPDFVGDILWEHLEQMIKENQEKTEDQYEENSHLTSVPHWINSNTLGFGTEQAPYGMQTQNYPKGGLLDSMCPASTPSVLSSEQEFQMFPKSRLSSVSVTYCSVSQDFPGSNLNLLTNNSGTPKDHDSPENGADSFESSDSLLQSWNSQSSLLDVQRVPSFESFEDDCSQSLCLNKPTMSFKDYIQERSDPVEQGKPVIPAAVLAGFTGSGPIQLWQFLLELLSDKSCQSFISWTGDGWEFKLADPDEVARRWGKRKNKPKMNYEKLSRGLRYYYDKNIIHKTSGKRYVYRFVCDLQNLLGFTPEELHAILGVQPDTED
# How it was run: as §1
# SPDEF = target: T11, SPDEF (Homo sapiens, UniProt O95238 1-335)
# T11 sequence: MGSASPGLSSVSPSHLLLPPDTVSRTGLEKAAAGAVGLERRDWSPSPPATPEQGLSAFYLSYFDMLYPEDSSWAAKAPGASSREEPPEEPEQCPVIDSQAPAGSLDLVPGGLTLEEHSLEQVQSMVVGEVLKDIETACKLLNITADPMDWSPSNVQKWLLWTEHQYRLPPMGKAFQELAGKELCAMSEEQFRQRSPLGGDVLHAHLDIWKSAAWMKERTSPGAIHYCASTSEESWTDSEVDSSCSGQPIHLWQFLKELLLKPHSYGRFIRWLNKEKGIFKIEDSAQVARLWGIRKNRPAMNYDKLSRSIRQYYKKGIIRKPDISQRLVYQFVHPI
# How it was run: as §1
# ETV7 = target: T12, ETV7 (Homo sapiens, UniProt Q9Y603 1-341)
# T12 sequence: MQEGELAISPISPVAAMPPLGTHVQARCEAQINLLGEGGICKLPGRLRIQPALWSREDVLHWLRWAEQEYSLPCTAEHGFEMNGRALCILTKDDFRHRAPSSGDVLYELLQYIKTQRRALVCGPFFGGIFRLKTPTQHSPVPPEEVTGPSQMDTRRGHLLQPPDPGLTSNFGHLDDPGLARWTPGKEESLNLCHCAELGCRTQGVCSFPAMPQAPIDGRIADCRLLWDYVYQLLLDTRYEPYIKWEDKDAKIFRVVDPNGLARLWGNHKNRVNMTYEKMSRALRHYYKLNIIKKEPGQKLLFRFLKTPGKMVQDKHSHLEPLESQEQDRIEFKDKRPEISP
# How it was run: as §1
# ETV3 = target: T13, ETV3 (Homo sapiens, UniProt P41162-2 1-143)
# T13 sequence: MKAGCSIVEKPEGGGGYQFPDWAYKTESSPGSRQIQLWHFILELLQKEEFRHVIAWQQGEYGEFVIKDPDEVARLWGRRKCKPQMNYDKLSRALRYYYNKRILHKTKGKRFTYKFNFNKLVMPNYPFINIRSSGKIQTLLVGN
# How it was run: as §1
sequence,measurement,setting,value
AGCGAT,binding signal,ELK1,"1.11 fold enrichment (6-mer frequency, TF over GST control)"
same,binding signal,GABPA,"1.07 fold enrichment (6-mer frequency, TF over GST control)"
same,binding signal,ERG,"1.06 fold enrichment (6-mer frequency, TF over GST control)"
same,binding signal,ELF1,"1.09 fold enrichment (6-mer frequency, TF over GST control)"
same,binding signal,EHF,"1.07 fold enrichment (6-mer frequency, TF over GST control)"
same,binding signal,SPIB,"1.02 fold enrichment (6-mer frequency, TF over GST control)"
same,binding signal,FEV,"1.05 fold enrichment (6-mer frequency, TF over GST control)"
same,binding signal,ETV5,"1.14 fold enrichment (6-mer frequency, TF over GST control)"
same,binding signal,ELK4,"1.07 fold enrichment (6-mer frequency, TF over GST control)"
same,binding signal,ELF3,"1.2 fold enrichment (6-mer frequency, TF over GST control)"
same,binding signal,ETV1,"1.02 fold enrichment (6-mer frequency, TF over GST control)"
same,binding signal,ERF,"1.09 fold enrichment (6-mer frequency, TF over GST control)"
same,binding signal,ETV3L,"1.1 fold enrichment (6-mer frequency, TF over GST control)"
same,binding signal,ETS2,"1.09 fold enrichment (6-mer frequency, TF over GST control)"
same,binding signal,SPDEF,"1.08 fold enrichment (6-mer frequency, TF over GST control)"
same,binding signal,ETV7,"1.09 fold enrichment (6-mer frequency, TF over GST control)"
same,binding signal,ETV3,"1.02 fold enrichment (6-mer frequency, TF over GST control)"
